Screens from PubChem.
Compounds with a hit are over-represented: about 2.4% of the library has one in this group of screens.
PTHR1 ag = agonists of human PTHR1 parathyroid hormone receptor; 410,000 tested, 0.075% active; Potency, µM (titrated, usually from 115 µM), for the others: at the highest dose activation, actives largely listed as activators; HEK293 GP2 PTHR1 cells, GloSensor cAMP luminescence, 1 h; Q03431; note: potency is the fitted concentration of half-maximal effect; nearly all actives have a fitted effect of over 55% in size
Target sequence (Q03431 whole entry, looked up): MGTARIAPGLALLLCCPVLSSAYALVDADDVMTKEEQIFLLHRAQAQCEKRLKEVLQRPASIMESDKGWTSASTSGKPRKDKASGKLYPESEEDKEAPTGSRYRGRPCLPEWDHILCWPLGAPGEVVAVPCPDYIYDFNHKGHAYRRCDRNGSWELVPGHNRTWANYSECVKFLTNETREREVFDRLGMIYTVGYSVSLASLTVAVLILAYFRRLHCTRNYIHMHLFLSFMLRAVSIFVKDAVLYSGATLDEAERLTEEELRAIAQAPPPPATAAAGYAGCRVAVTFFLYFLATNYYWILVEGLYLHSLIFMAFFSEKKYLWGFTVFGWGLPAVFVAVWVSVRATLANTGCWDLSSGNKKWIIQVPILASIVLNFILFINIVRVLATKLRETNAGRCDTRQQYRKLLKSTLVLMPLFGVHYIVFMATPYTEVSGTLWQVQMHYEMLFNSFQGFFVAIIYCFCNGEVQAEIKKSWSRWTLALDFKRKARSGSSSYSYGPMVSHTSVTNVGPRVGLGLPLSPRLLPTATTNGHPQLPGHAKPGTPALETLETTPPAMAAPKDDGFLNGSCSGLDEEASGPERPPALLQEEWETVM
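HEK-293-derived GP2 cells expressing PTHR1 and a GloSensor cAMP reporter, 3,000/well, plated overnight, given luciferin plus IBMX (each 0.5 mM as added) for 1 h at 37 °C, then compound for 1 h at 37 °C. Luminescence was read after 15 min at room temperature.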
GLP-1R agonist = activates the human GLP-1 receptor | 380,000 tested, 0.007% active | AID 624172 | HEK293 GLP-1R CRE-luciferase, luminescence, 4-6 h; cells express a hypersensitive GLP-1R form | P43220 | Potency, µM (top dose mostly 45.6 µM), without a hit: at the top dose activation, usual class: activators; note: potency is the fitted concentration of half-maximal effect; % of control where 0% means no effect
GLP1R inv ag = GLP-1 receptor (human) inverse agonism; Potency, µM (highest dose often 38.3 µM), for inactives: at the highest dose activity change, negative = inhibition, most hits filed as inhibitors; P43220; 410,000 tested, 1.6% active; HEK293 GLP-1R CRE-luciferase, luminescence, 24 h; GLP-1R form is constitutively active; note: potency is the fitted concentration of half-maximal effect; % is set by controls: 0 for no effect and ±100 for the full control effect; nearly all actives have a fitted effect of over 55% in size
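Cells are plated, allowed 12 hours at 37 deg C, then treated with compounds for 24 hr before luciferase detection reagent is added and luminescence is read after 12 min at room temperature. The HEK293 line carries constitutively active GLP-1R with a cAMP-responsive reporter.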
HEK293 tox = cytotoxicity in counter-screen for GLP-1R inverse agonists; HEK293 cAMP-luciferase reporter cells, luminescence, 24 h; Potency, µM (titrated, usually from 38.3 µM), without a hit: at the top dose activity change, negative = inhibition, most hits filed as inhibitors; 410,000 tested, 0.13% active; AID 624418;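 note: loss of luciferase light is scored as toxicity; potency is the fitted concentration of half-maximal effect; % is set by controls: 0 for no effect and ±100 for the full control effect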
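Quantitative HTS format, 1536 wells, 200 cells/uL seeded. Compounds: 23 nL, 24 h, 37 °C. Detection: luciferase reagent, luminescence at 12 min RT; decreased signal taken as cytotoxic.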
TRHR PAM = allosteric enhancers of human TRH receptor; 360,000 tested, 0.66% active; TRHR cells, fluo-8 calcium fluorescence, EC20 TRH enhancement; enhancement, % at 2 µM; in the data active = enhancement above about 30%; note: 0% is about no effect
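TRHR-expressing cells loaded with fluo-8 calcium dye were read kinetically (ex 480/em 530) during compound addition, then stimulated with an EC20 of TRH (10 nM final). Enhancement of the Gq-mediated intracellular calcium response was scored.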
TRHR ag = agonists of human TRH receptor. activation, % at 2 µM. AID 493084. TRHR cells, calcium flux fluo-8, FDSS agonist mode. P34981. 360,000 tested, 0.18% active; in the data active = activation above about 30%; note: 0% is about no effect
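In this calcium-flux screen, cells bearing human TRHR are dye-loaded with fluo-8, baselined for 10 cycles, then exposed to library compounds; positive kinetic calcium responses during the agonist phase mark hits, with TRH as control.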
An asterisk follows results filed as active; i = inactive; ? = inconclusive; / = not tested or not shown; [ ] = remark or other dose. Unless noted, calls come from the whole dose curve; as a rule, active = well fitted curve in the direction sought with a large enough effect; inconclusive = small, poorly fitted or top-dose-only effect, or another doubt; inactive = no such curve, though single readings can be large; an effect the other way counts as inactive or inconclusive.

SMILES | PTHR1 ag | GLP-1R agonist | GLP1R inv ag | HEK293 tox | TRHR PAM | TRHR ag
COc1ccc(NC2=NC(=S)N(c3ccccc3C)C23CCCCC3)cc1 | i | -7% | 7.9µM* | -20% | -4 | -1
COc1ccc(C(=O)Oc2ccc(C3NC(=O)c4c(sc5c4CCN(C)C5)N3)cc2OC)cc1 (stereo not given) | -25% | / | 3% | 27% | 7 | 50*
Cc1ccccc1OCCOCCN1CCCCCC1 | -23% | -1% | ? | 6% | 1 | 0
COCCCN1C(=O)/C(=C/c2ccc(CNS(=O)(=O)c3ccccc3)o2)C(C(=O)OC)=C1C | i | 6% | 75% | -10% | 0 | 0
COc1cc(C(=O)N(Cc2ccccc2)c2cccc(C)c2)ccc1OC(F)F | -50% | 8% | 11µM* | 9% | -13 | 0
CC1CCCN(C(=O)CSc2n[nH]c(-c3cccs3)n2)C1 (stereo not given) | 0% | 8% | 26% | 1% | -2 | 0
COc1ccccc1C(=O)NC(CCSC)C(=O)OC(C)C(N)=O (stereo not given) | i | 7% | 3% | 6% | 36* | -1
CCC(=O)c1ccccc1OCCCN1CCC(Cc2ccccc2)CC1 | -31% | 8% | 7.9µM* | ? | -5 | 0
COc1ccc(C2c3c(ncn(CCCO)c3=N)Oc3ccc4ccccc4c32)cc1 (stereo not given) | -4% | 19% | ? | ? | 3 | 1
COc1ccc2nc(S(=O)Cc3ncc(C)c(OC)c3C)[nH]c2c1 (stereo not given) | -17% | 24% | 0% | -8% | 32* | -1
CN1CCN(S(=O)(=O)c2ccc(N(C)Cc3ccc(OC(F)F)cc3)c([N+](=O)[O-])c2)CC1 | -31% | -1% | 10µM* | -24% | -5 | 1
O=[N+]([O-])c1ccc(NN=Cc2cccc(O)c2)nc1 | -22% | 14% | ? | -17% | / | /
O=C(O)c1ccc(/C=C2/SC(=S)N(Cc3ccccc3)C2=O)cc1 | -12% | 9% | -18% | -4% | 4 | 0
CN(CC(=O)Nc1c(F)cccc1F)Cc1cccs1 | -10% | 10% | -8% | -8% | 0 | 0
Cc1cc(C(=O)Nc2ccccc2C(=O)O)ccc1NC(=O)COc1ccccc1Cl | i | 2% | 18% | -1% | 35* | -1
CC(C)(C)OC(=O)NCCCCCNC(=O)c1nc[nH]c1C(=O)NCC(=O)OCc1ccccc1 | -24% | -13% | 11µM* | -42% | / | /
CC(=O)Nc1ccc2nc(CN3CCN(CC(C)C)C(CCO)C3)ccc2c1 (stereo not given) | i | 1% | -7% | 3% | -3 | 1
CC(C)c1cc(Nc2cccc(O)c2)cc(C(C)C)c1O | / | / | / | / | 8 | 1
COc1ccc(NC(=O)C2CCC(CNS(=O)(=O)c3csc(C(N)=O)c3)CC2)cc1 (stereo not given) | i | / | 2% | 1% | -4 | 0
O=Cc1ccc(Oc2ccc(F)cc2)nc1 | -6% | 1% | -7% | -9% | 1 | 0
COCCNC(=S)N/N=C(\C)CCc1ccc2c(c1)OCO2 | -8% | 46% | ? | ? | -3 | 0
COc1ccc(Cl)cc1NC(=O)CCCN1C(=O)C(c2ccccc2)Oc2cccnc21 (stereo not given) | -32% | -4% | -28% | 7% | -4 | 2
CCN(CC)c1ccc(NC(=O)Nc2ccccc2C(F)(F)F)cc1 | -31%[57.5 µM] | 15% | -17% | ? | 15 | 0
COC(=O)C1=C(C)NC(=O)NC1c1c(O)ccc2ccccc12 (stereo not given) | i | -3% | 5% | 2% | 35* | 0
CC1CN(CC(=O)Nc2nc(-c3ccc(Cl)cc3)cs2)CC(C)O1 (stereo not given) | -38% | -1% | ? | -9% | / | /
SMILES | PTHR1 ag | GLP-1R agonist | GLP1R inv ag | HEK293 tox | TRHR PAM | TRHR ag
CC1CCN(CCCCOc2ccccc2[N+](=O)[O-])CC1 | 24% | 0% | -1% | 8.9µM* | -1 | 0
COc1ccc(C)cc1N(CC(=O)NCCSCc1ccco1)S(=O)(=O)c1ccc(C)cc1 | -23% | 18% | ? | -1% | 33* | 0
CC(/C=N/NC(=O)Cn1nccc1C)=C\c1ccc(C(C)C)cc1 | -6% | 13% | 11µM* | -1% | -1 | -2
CC(C)(Oc1ccc(Cl)cc1)C(=O)OCC(=O)Nc1ncc(Cl)cc1Cl | i | -8% | -1% | -4% | 6 | 0
CCCCC(CC)C(=O)Oc1ccc(O)c(C(C)(C)C)c1 (stereo not given) | -5% | 17% | 5.6µM* | ? | 5 | -1
Cc1ccc(OCc2cc(C(=O)N3CCC(C(O)C(C)C)CC3)no2)cc1C (stereo not given) | -19% | 9% | 11µM* | -15% | -6 | 0
Cc1ccc(-c2nc(CS(=O)CC(=O)NC(C)CCc3ccccc3)c(C)o2)cc1 (stereo not given) | -14% | 0% | 8.9µM* | -1% | 5 | 1
COc1cc(/C=C2\CCC/C(=C\c3ccc(O)c(OC)c3)C2=O)ccc1O | -26% | -4% | ? | 8.9µM* | 12 | 2
Cc1ccc(-c2cc(C(=O)Oc3ccccc3)c3cc(C)ccc3n2)cc1 | i | / | 11% | -9% | 1 | 0
Cc1ccc(CSc2nc3c(c(N(C)C)n2)CCCC3)cc1 | -38%[57.5 µM] | 5% | 11µM* | -10% | -14 | 0
C/C(=N\Nc1ccc(F)cc1F)c1ccc(Br)s1 | -7% | 15% | 13µM* | 2% | 3 | 1
Cn1nc(C(=O)OCC(=O)Nc2ccc(F)cc2Cl)c2ccccc2c1=O | -20% | -3% | 1% | 13% | / | /
COc1ccc(N2CCN(CC(=O)Nc3c(C)cc(C)cc3C)CC2)cc1 | i | -3% | 0% | 2% | 1 | -1
CCC/C(=C1/c2ccccc2C(=O)N1c1ccccc1)c1ccc(O[C@@H]2CCCCO2)cc1 | i | -6% | 13µM* | 2% | / | /
Cc1noc(C)c1COc1ccccc1C(=O)N(C)CC(=O)Nc1ccc(Cl)c(Cl)c1 | -2% | 1% | 10µM* | -10% | -1 | -1
CCCCCCCCCCCCCCCCn1cc[n+](CC(C)=O)c1 | -21% | -1% | 4.5µM* | ? | -17 | 3
CSC1=NSC2=NC(=O)/C(=C/c3coc4ccc(O)cc4c3=O)C(=N)N12 | -17% | 8% | 0% | 17% | 12 | 68*
